This passage reports AC50 and outcome results from PubChem BioAssay (EPA / NIEHS).

The structures appear in SMILES notation. Inconclusive results are not listed. Active and inactive are the calls of the source. Rule for the calls: active = hit-call score of the fitted dose curve at least 0.9, where 1 is the maximum; inconclusive = response in the unintended direction; inactive = score below 0.9.

This assay deals with human Phosphodiesterase 10 (PDE10), PDE10A (gene 10846) (UniProt Q9Y233). As to the kind of experiment: NVS_ENZ_hPDE10: NovaScreen (NVS) Enzymatic Assay for human Phosphodiesterase 10 (PDE10) (AID 2283195). Here is the method: NVS_ENZ_hPDE10 is a biochemical, single-readout assay that uses extracted gene-proteins in a cell-free assay. Measurements were taken 1 hour after chemical dosing in a 384-well plate.NVS_ENZ_hPDE10 is one of one assay component(s) measured or calculated from the NVS_ENZ_hPDE10 assay. It is designed to make measurements of enzyme activity, a form of enzyme reporter, as detected with fluorescence intensity signals by Fluorescence and electrophoretic mobility shift technology.Data from the assay component NVS_ENZ_hPDE10 was analyzed into 1 assay endpoint. This assay endpoint, NVS_ENZ_hPDE10, was analyzed in the positive analysis fitting direction relative to DMSO as the negative control and baseline of activity. Using a type of enzyme reporter, loss-of-signal activity can be used to understand changes in the enzymatic activity as they relate to the gene PDE10A. Furthermore, this assay endpoint can be referred to as a primary readout, because this assay has produced multiple assay endpoints where this one serves a enzymatic activity function. To generalize the intended target to other relatable targets, this assay endpoint is annotated to the esterase intended target family, where the subfamily is phosphodiesterase.
human Phosphodiesterase 10 (PDE10), PDE10A (gene 10846), sequence (Q9Y233 whole entry, looked up): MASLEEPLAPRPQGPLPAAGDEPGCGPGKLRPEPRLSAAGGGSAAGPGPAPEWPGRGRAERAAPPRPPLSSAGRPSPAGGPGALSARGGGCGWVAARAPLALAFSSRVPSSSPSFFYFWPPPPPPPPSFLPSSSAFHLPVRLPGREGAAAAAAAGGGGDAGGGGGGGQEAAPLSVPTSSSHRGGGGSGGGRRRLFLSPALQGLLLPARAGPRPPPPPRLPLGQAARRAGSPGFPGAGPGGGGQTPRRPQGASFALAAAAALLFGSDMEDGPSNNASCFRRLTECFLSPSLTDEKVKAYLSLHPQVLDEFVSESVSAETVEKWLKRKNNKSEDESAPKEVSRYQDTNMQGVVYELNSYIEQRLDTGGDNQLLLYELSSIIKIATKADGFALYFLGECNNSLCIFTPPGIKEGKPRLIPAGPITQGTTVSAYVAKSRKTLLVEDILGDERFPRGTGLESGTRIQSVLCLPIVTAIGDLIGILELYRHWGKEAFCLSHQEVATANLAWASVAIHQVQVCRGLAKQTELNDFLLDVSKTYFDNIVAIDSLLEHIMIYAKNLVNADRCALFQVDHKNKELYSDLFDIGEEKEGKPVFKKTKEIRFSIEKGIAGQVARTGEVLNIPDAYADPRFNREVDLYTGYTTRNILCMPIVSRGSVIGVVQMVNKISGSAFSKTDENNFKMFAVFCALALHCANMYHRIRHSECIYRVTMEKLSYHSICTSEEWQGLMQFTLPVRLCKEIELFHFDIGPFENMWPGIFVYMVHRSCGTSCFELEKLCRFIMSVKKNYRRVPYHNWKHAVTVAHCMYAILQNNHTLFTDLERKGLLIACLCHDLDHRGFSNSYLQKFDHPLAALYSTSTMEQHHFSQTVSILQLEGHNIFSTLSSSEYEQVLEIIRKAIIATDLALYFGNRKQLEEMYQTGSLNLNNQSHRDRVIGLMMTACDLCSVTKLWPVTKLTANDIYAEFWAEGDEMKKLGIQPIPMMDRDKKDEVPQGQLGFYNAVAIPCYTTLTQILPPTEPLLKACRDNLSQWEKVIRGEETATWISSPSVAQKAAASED
Binding assays used specific radioligands (tritiated, iodinated) with non-radioactive competitive displacement ligands in agonist or antagonist protocols (as indicated) and various reference compounds and inhibitors to titrate specific binding to receptors and transporters. Most enzyme assays (CYPs, kinases, phosphatases, proteases, HDACs) used recombinant protein and specific substrates (fluorescence mostly, some colorimetric and radioactive) and inhibitors, followed by a biochemical separation of substrate and product. All assays for the biochemical HTS were initially run in duplicate at a single concentration (10 uM for CYP450 assays and 25 uM for all others). Assay-chemical combinations meeting a pre-defined threshold (e.g., 30% inhibition and other criteria defined below) were then run in singleton concentration-response format with maximum concentration of 20 uM for CYPs and 50 uM for all others. Each assay was run with positive and negative controls, and concurrent controls on every plate. The follow-up (secondary) screen tested active chemical-pairs in concentration series, as well as a few additional assays not tested in the primary screen, some selected negative inactives, and several cases re-run in the concentration series for confirmatory purposes.
On to `COc1ccccc1NC(=O)CC(C)=O`, for which the AC50 is 7.87 µM (active). As for `CC(C)(C)c1cc(CCC(=O)OCCSCCOC(=O)CCc2cc(C(C)(C)C)c(O)c(C(C)(C)C)c2)cc(C(C)(C)C)c1O`, the result was inactive. In the case of `O=C(c1ccc(OCCN2CCCCC2)cc1)c1c(-c2ccc(O)cc2)sc2cc(O)ccc12`, the AC50 was 25 µM (active). Take `S=c1[nH][nH]c(=S)s1`: the molecule was classed as inactive. As to `CC/C(=C(\c1ccccc1)c1ccc(OCCN(C)C)cc1)c1ccccc1`, the AC50 was 22.9 µM (active).

For `CCOC(=O)CCCCCCCCC(=O)OCC`, the outcome was inactive. For the molecule `CCC(CC)CO`, the molecule was classed as inactive. Still for that read-out and setting: the entry for `CCCCCCOC(C)=O` is “inactive”. Same read-out and setting: under `N#CCCNCCC#N` stands “inactive”. On to `OCCCO`, for which the AC50 is 16.1 µM (active). Consider `Brc1cc(Br)cc(Br)c1`, for which the outcome was inactive.

As for `CC1(C)[C@H](C=C(Cl)Cl)[C@H]1C(=O)OCc1cccc(Oc2ccccc2)c1`, the AC50 is 25 µM (active). In the case of `CCO[Si](CCC#N)(OCC)OCC`, the result was inactive.

For the molecule `CC(O)COCC(C)O` (centres undefined), the molecule was classed as inactive.
